Bioassay records as filed in PubChem.
Abeta yeast res: restores growth of yeast expressing A-beta42 peptide. yeast expressing A-beta42, growth rescue, OD600, 48 h; response scale: 0% DMSO, 100% iron-clioquinol control. Potency, µM (titrated, usually from 46.1 µM), usual class: activators. 410,000 tested, 0.063% active; also: nearly all actives have a fitted effect of over 55% in size
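Yeast growth medium received pinned compounds, then yeast cells expressing toxic A-beta were added; plates incubated at 30 C for 48 hr. Growth read as absorbance at 600 nm, normalized to DMSO and equimolar FeCl3 plus clioquinol controls.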
aSyn yeast inh: inhibitors of alpha-synuclein toxicity in yeast; Yeast expressing alpha-synuclein, growth rescue, BacTiter-Glo, 24 h; Potency, µM (top dose mostly 46.1 µM), hits mostly activators; 370,000 tested, 0.14% active; also: nearly all actives have a fitted effect of over 65% in size
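Galactose-induced alpha-syn yeast (OD600=0.02, raffinose-pregrown) + pinned cpd, 24 hr, 30 deg C; growth by BacTiter-Glo luminescence. Growth restoration scores as activation.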
TDP-43 yeast inh: inhibitors of TDP-43 toxicity in yeast; Potency, µM (doses to about 46.1 µM), hits mostly activators; TDP-43 expressing yeast growth rescue, BacTiter-Glo, 24 h; 410,000 tested, 1.8% active; also: nearly all actives have a fitted effect of over 50% in size
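Yeast expressing TDP-43 (pregrown in raffinose, seeded at OD600=0.02 in galactose medium) exposed to compounds 24 hr at 30 deg C. Growth read by BacTiter-Glo luminescence; rescue of toxicity appears as increased signal.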
FUS yeast rescue: suppressors of FUS proteinopathy in yeast | S. cerevisiae FUS-expressing, growth rescue, OD600, 24 h | Potency, µM (titrated, usually from 76.6 µM), hits mostly activators | 390,000 tested, 0.24% active | AID 1347120; also: nearly all actives have a fitted effect of over 55% in size
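Steps: raffinose overnight preculture; dilution to OD 0.005 in 2% galactose minimal medium; compound addition (concentration series); 24hr at 30C, 99% humidity; absorbance read at 600 nm.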
Large screens that a line does not name were inactive. In the library only some 2.1% were active in any assay of this set; here they are far more common. Calls follow the shape of the dose curve; as a rule, active = well fitted curve in the direction sought with a large enough effect; inconclusive = small, poorly fitted or top-dose-only effect, or another doubt; inactive = no such curve, though single readings can be large; an effect the other way counts as inactive or inconclusive.

O=C1NCCc2onc(-c3ccc(Br)cc3)c21	TDP-43 yeast inh 35.5µM
O=C(c1cc2ccccc2cc1O)N1CCN(c2cccc(Cl)c2)CC1	Abeta yeast res inconclusive, TDP-43 yeast inh 11µM
CCOc1ccc(-c2nnc(SCC(=O)Nc3cc(F)ccc3F)o2)cc1	none (no result: aSyn yeast inh)
COc1ccc([C@H]2CC(=O)C=C(c3ccc(SC)cc3)C2)cc1OC	none
O=C(OCc1cn(Cc2cccc(C(F)(F)F)c2)nn1)N1CCOCC1	none (no result: Abeta yeast res, aSyn yeast inh, TDP-43 yeast inh)
C=CCN1[C@H](CC(C)C)COc2cc(F)ccc2S1(=O)=O	none (no result: Abeta yeast res, aSyn yeast inh, TDP-43 yeast inh)
O=c1c2ccccc2nnn1Cc1ccccn1	none
CCCc1cc(C(=O)Nc2ccc(C(=O)c3ccccc3)cc2)n(C)n1	TDP-43 yeast inh 25µM
Cc1cc(NC(=O)c2cccnc2)ccc1Br	TDP-43 yeast inh 11µM
CC(C)(C)OC(=O)N1CCC(c2c(C(=O)N3CCN(c4ccccn4)CC3)cnn2-c2cccc(F)c2)CC1	none (no result: aSyn yeast inh)
O=C(CN1CCCc2ccccc21)NCc1ccccc1F	none (no result: Abeta yeast res, aSyn yeast inh, TDP-43 yeast inh)
COc1cc(O)c(C(CC(=O)N2CCC(C)CC2)c2ccc3c(c2)OCO3)c(OC)c1 (configuration not stated)	none (no result: Abeta yeast res, aSyn yeast inh, TDP-43 yeast inh)
O=C(Nc1cccc(C(F)(F)F)c1)C1Cc2c(-c3ccccc3)ccnc2O1 (configuration not stated)	Abeta yeast res inconclusive, aSyn yeast inh inconclusive, TDP-43 yeast inh 35µM
COc1ccc(Cl)cc1C(=O)NCCS(=O)(=O)N1CCN(c2ccccc2OC)CC1	TDP-43 yeast inh 11.2µM, FUS yeast rescue inconclusive (no result: aSyn yeast inh)
O=C(Nc1ccc2c(c1)OCO2)c1cc(C2CCCN(C(=O)CCc3ccccc3)C2)on1 (configuration not stated)	TDP-43 yeast inh 22µM, FUS yeast rescue inconclusive
Cc1ccc([N+](=O)[O-])cc1-c1[nH]c(-c2ccc(O)c(O)c2)nc1-c1ccccc1	FUS yeast rescue 20µM
CC(C)CCn1c(CN2CCN(c3cccc(Cl)c3)CC2)nc2c1c(=O)n(C)c(=O)n2C	TDP-43 yeast inh 16µM
COc1ccc(-c2cn[nH]c2-c2ccc(OCc3ccccc3)cc2O)cc1	none
COc1ccc(C(=O)/C=C/C(=O)N(CC(=O)NC2CCCCC2)Cc2cccs2)c(O)c1	TDP-43 yeast inh 20µM, FUS yeast rescue inconclusive
COc1ccc(OC)c(-c2cc(C(=O)N3CCOCC3)no2)c1	none
COc1ccc(COC(=O)C2CCN(S(=O)(=O)c3ccc(F)cc3)CC2)cc1	none
CC[C@H]1C=C[C@@H](C(=O)NS(=O)(=O)c2ccc(C)cc2)N(C(C)=O)C1	none (no result: Abeta yeast res, aSyn yeast inh, TDP-43 yeast inh)
O=C1CCCCCN1C(=O)c1ccccc1	none
Cc1cnn(C(=S)NCc2ccc(Cl)cc2)c1	none
ONC(=Nc1ccccc1)c1ccc(Cl)cc1	TDP-43 yeast inh 12.6µM
COc1ccccc1NC(=O)CSc1nnc(-c2ccoc2C)o1	TDP-43 yeast inh inconclusive
COc1ccc(-c2csc(NC(=O)CSCC(=O)Nc3cc(C)on3)n2)cc1	none (no result: FUS yeast rescue)
CC(C)(C)S(=O)N1Cc2cc(C(=O)NCc3ccc4c(c3)OCO4)nc(-c3cccc(-c4cc5ccccc5o4)c3)c2[C@@H]1CCO (some centres not stated)	FUS yeast rescue 28µM
Clc1ccc(-c2cc3ccccc3nc2N2CCCC2)cc1	none
COC(=O)c1sc(S(=O)(=O)Nc2ccc(C)cc2)c(C(=O)OC)c1C	TDP-43 yeast inh 20µM
O=C(O)Cc1ccc2sc(-c3ccccc3)nc2c1	TDP-43 yeast inh 3.2µM (no result: FUS yeast rescue)
O=C(CSc1nccn(-c2ccc(F)c(F)c2)c1=O)NC1CCCC1	none
CC(=O)C1(C(=O)NC2CCCC2)CC(c2ccccn2)=NO1 (configuration not stated)	none (no result: Abeta yeast res, aSyn yeast inh, TDP-43 yeast inh)
COCCNc1nc2cc(-c3ccc(C)cc3)sc2c(=O)n1C	TDP-43 yeast inh 11µM
O=c1c(-c2cc(-c3ccc(F)cc3)nc3c2COc2ccc(Cl)cc2-3)coc2ccc(F)cc12	none (no result: aSyn yeast inh)
c1ccc(-c2nc(-c3ccco3)n3ccccc23)cc1	TDP-43 yeast inh 25µM
Clc1ccc(-c2cc3ccccc3nc2N2CCOCC2)cc1	TDP-43 yeast inh 18µM
Cn1c(Cc2cccs2)nnc1SCC(=O)Nc1ccc2cn[nH]c2c1	none (no result: Abeta yeast res, aSyn yeast inh, TDP-43 yeast inh)
